Results taken from PMC7862700, “An all-to-all approach to the identification of sequence-specific readers for epigenetic DNA modifications on cytosine”.

Columns and labels:
Assay in all cases: DAPPL (digital affinity profiling via proximity ligation, sequencing); 10 mM Tris-HCl pH 7.5, 50 mM NaCl, 1 mM DTT, 4% glycerol, room temperature, 30 min; GST-TFs on glutathione beads, 16-mer random dsDNA library, 0.1% formaldehyde crosslink after washing; high values mean tight binding
[1] = target: T1, FLI1 (Homo sapiens, UniProt Q01543 1-452); conditions: protein: recombinant; tags: N-terminal GST; dsDNA, one strand shown
T1 sequence: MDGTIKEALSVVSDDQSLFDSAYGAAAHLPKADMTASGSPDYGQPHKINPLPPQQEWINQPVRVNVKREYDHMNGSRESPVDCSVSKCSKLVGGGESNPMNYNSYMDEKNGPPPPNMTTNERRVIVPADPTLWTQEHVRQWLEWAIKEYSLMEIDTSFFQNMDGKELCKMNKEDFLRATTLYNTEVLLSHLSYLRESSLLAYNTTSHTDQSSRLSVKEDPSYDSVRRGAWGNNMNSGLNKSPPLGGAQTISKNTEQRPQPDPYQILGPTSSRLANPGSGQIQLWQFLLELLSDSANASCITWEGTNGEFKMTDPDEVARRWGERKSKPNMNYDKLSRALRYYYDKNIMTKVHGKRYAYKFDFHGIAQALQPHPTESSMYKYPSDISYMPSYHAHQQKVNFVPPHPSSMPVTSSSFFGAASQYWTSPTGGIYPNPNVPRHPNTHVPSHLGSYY
How it was run: (§1)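 GST fusions of human transcription factors were expressed in yeast and captured with glutathione beads. Once given DNA barcodes and pooled alongside a tag-only sample, they were incubated for 30 min at room temperature with 200 nmole of a random double-stranded 16-mer DNA library in Tris/NaCl/DTT/glycerol buffer, then washed, crosslinked (0.1% formaldehyde), proximity-ligated, PCR-amplified and sequenced on an Illumina NextSeq500. The binding signal of each hexamer is its read frequency for a factor divided by its frequency for the tag-only sample.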

[2] = target: T2, ELK1 (Homo sapiens, UniProt P19419 1-428); conditions: protein: recombinant; tags: N-terminal GST; dsDNA, one strand shown
T2 sequence: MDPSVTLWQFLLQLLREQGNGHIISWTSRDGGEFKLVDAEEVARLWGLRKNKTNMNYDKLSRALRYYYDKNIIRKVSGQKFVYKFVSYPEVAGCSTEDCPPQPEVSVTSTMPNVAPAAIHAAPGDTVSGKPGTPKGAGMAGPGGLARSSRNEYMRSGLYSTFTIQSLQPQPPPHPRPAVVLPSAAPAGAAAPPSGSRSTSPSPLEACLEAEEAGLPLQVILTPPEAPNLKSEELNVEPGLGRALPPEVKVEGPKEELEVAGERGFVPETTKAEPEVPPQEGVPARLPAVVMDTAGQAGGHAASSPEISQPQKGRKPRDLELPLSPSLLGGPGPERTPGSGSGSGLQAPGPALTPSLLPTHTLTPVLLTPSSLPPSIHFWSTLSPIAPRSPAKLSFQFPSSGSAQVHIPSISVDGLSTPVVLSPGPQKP
How it was run: as §1

[3] = target: T3, GABPA (Homo sapiens, UniProt Q06546 1-454); conditions: protein: recombinant; tags: N-terminal GST; dsDNA, one strand shown
T3 sequence: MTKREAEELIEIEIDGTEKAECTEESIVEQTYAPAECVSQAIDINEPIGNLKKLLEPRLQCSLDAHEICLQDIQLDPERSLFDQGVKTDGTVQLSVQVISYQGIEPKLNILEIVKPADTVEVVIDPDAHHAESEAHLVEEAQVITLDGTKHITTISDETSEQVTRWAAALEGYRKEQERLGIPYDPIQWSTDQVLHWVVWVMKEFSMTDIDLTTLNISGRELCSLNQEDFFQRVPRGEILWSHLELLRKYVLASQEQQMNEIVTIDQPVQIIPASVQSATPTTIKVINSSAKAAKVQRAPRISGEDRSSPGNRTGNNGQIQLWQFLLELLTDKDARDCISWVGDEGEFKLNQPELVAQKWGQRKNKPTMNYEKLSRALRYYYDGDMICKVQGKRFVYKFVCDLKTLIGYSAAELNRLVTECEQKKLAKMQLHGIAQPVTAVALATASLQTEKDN
How it was run: as §1

[4] = target: T4, ERG (Homo sapiens, UniProt P11308 1-479); conditions: protein: recombinant; tags: N-terminal GST; dsDNA, one strand shown
T4 sequence: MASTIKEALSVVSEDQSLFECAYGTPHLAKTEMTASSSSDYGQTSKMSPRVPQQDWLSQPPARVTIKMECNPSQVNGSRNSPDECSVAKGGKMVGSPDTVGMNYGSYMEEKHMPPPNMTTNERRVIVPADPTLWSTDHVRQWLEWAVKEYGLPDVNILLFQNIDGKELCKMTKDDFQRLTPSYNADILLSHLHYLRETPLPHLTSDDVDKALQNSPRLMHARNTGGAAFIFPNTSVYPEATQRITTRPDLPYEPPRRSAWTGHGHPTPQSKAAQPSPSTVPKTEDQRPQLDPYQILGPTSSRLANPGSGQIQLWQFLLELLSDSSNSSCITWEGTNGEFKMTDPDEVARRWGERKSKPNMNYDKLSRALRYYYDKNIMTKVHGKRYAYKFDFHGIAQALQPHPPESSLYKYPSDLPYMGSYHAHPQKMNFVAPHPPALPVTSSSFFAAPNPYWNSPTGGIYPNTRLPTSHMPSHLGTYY
How it was run: as §1

[5] = target: ELF1 (Homo sapiens, UniProt P32519 1-619); conditions: protein: recombinant; tags: N-terminal GST; dsDNA, one strand shown
ELF1, sequence (P32519 whole entry): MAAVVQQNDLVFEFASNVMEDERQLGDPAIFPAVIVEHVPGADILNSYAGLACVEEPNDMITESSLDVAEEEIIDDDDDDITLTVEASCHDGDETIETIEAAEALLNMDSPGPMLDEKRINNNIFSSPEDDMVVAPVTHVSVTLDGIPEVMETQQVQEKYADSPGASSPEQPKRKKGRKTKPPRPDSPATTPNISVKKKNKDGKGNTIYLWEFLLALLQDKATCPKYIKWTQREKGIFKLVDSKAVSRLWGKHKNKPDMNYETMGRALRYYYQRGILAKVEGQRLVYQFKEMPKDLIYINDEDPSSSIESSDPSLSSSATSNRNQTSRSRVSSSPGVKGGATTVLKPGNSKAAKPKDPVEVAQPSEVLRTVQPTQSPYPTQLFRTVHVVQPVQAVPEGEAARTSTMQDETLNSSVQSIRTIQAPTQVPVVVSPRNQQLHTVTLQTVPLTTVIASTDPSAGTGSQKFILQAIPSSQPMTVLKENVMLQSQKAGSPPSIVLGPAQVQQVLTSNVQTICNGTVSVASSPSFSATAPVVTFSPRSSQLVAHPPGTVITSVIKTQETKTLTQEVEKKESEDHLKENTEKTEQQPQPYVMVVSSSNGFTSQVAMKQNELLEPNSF
How it was run: as §1

[6] = target: T5, EHF (Homo sapiens, UniProt Q9NZC4 1-300); conditions: protein: recombinant; tags: N-terminal GST; dsDNA, one strand shown
T5 sequence: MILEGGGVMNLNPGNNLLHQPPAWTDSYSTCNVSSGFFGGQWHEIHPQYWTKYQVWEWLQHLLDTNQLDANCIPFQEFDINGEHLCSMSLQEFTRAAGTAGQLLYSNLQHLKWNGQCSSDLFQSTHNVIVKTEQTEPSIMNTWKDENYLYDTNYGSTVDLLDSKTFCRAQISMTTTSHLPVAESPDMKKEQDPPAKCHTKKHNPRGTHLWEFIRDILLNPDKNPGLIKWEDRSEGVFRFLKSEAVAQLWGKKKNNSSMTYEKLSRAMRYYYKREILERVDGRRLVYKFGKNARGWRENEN
How it was run: as §1

[7] = target: SPI1 (Homo sapiens, UniProt P17947 1-270); conditions: protein: recombinant; tags: N-terminal GST; dsDNA, one strand shown
How it was run: as §1

[8] = target: SPIB (Homo sapiens, UniProt Q01892 1-262); conditions: protein: recombinant; tags: N-terminal GST; dsDNA, one strand shown
SPIB, sequence (Q01892 whole entry): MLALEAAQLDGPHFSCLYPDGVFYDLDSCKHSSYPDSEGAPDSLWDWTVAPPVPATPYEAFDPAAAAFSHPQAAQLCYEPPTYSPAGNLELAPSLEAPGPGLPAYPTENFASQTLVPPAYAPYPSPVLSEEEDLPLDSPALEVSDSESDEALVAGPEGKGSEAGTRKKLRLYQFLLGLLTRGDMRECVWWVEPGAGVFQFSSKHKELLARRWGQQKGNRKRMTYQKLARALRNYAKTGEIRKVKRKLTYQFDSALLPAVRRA
How it was run: as §1

[9] = target: T6, ELK3 (Homo sapiens, UniProt P41970 1-407); conditions: protein: recombinant; tags: N-terminal GST; dsDNA, one strand shown
T6 sequence: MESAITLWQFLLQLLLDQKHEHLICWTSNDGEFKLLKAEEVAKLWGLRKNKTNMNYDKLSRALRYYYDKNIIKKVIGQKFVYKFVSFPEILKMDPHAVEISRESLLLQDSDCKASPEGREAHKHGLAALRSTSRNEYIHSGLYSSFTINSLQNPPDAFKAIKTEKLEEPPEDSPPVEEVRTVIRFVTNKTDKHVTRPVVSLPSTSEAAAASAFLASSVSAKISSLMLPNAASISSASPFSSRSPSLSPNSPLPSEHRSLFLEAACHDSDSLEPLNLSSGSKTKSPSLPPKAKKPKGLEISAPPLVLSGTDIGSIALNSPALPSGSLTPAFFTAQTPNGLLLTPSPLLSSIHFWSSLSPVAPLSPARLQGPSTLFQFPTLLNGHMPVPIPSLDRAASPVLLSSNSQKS
How it was run: as §1

[10] = target: T7, FEV (Homo sapiens, UniProt Q99581 1-238); conditions: protein: recombinant; tags: N-terminal GST; dsDNA, one strand shown
T7 sequence: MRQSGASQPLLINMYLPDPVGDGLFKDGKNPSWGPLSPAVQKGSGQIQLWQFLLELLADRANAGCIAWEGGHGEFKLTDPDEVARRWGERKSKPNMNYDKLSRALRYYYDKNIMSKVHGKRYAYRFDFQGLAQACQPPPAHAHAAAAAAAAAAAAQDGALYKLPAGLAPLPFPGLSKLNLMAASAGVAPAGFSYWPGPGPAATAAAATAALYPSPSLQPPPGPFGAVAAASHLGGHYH
How it was run: as §1

[11] = target: ETV5 (Homo sapiens, UniProt P41161 1-510); conditions: protein: recombinant; tags: N-terminal GST; dsDNA, one strand shown
ETV5, sequence (P41161 whole entry): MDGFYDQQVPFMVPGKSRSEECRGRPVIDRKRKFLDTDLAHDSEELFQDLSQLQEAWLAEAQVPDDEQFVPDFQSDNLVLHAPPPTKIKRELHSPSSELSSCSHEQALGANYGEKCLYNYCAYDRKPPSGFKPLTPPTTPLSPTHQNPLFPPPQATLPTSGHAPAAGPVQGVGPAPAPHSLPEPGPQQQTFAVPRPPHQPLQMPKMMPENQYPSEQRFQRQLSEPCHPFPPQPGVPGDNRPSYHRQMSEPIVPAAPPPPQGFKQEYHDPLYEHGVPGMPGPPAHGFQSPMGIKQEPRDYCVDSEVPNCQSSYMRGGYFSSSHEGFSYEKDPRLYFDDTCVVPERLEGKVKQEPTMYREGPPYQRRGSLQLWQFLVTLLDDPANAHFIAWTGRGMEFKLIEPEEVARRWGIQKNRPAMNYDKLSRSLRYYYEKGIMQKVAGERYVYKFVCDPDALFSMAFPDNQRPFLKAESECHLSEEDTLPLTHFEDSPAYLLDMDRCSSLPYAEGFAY
How it was run: as §1

[12] = target: HSF1 (Homo sapiens, UniProt Q00613 1-529); conditions: protein: recombinant; tags: N-terminal GST; chain copies: 3; dsDNA, one strand shown
HSF1, sequence (Q00613 whole entry): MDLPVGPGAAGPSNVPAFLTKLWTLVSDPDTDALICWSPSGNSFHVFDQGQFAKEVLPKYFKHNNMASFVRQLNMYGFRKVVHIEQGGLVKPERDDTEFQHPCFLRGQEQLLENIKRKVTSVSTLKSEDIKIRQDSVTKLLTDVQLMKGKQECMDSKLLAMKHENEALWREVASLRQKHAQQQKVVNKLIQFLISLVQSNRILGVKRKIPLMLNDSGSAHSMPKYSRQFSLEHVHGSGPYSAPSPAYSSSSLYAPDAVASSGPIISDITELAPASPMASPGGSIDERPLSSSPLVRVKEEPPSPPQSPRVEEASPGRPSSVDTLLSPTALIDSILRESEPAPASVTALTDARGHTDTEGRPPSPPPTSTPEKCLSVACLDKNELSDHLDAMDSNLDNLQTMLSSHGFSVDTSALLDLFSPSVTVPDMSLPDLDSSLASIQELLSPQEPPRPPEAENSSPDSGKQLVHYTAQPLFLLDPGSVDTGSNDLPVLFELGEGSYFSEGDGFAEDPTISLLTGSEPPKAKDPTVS
How it was run: as §1

[13] = target: T8, SPIC (Homo sapiens, UniProt Q8N5J4 1-248); conditions: protein: recombinant; tags: N-terminal GST; dsDNA, one strand shown
T8 sequence: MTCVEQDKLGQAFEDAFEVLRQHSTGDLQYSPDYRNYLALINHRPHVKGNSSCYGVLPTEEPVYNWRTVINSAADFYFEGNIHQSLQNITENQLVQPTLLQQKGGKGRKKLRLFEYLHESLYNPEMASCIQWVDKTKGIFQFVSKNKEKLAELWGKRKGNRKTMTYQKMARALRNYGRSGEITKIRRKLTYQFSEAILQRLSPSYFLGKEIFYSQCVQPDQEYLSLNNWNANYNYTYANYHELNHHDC
How it was run: as §1

[14] = target: ELF4 (Homo sapiens, UniProt Q99607 1-663); conditions: protein: recombinant; tags: N-terminal GST; dsDNA, one strand shown
ELF4, sequence (Q99607 whole entry): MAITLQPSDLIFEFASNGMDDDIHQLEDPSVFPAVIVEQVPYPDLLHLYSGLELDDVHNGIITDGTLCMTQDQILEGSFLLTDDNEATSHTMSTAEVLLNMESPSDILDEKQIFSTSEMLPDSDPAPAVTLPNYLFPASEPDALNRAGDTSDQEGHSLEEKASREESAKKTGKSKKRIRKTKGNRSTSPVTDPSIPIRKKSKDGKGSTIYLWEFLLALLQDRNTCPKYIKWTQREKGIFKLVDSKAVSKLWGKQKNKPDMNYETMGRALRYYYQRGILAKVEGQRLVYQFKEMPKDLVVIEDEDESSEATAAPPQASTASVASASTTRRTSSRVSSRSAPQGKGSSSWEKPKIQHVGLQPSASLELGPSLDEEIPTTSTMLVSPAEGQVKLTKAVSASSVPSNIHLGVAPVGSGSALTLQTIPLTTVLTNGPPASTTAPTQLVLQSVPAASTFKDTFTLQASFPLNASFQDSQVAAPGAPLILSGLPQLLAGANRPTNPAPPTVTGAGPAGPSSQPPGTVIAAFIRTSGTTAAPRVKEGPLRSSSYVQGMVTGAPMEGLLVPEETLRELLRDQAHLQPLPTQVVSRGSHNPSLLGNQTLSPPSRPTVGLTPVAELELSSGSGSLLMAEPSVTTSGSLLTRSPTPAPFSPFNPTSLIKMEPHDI
How it was run: as §1

[15] = target: T9, ELK4 (Homo sapiens, UniProt P28324-2 1-405); conditions: protein: recombinant; tags: N-terminal GST; dsDNA, one strand shown
T9 sequence: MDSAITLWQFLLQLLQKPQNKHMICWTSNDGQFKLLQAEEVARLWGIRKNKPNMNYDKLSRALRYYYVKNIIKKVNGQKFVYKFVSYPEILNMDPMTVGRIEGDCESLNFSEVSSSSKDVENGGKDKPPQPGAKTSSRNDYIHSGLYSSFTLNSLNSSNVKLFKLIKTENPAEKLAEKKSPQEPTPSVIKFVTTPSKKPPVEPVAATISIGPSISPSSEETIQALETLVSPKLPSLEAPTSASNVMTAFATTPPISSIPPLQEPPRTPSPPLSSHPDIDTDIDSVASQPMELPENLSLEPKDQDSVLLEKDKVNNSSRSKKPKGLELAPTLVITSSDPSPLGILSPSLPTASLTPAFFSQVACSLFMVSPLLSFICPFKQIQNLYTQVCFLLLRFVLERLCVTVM
How it was run: as §1

[16] = target: T10, ETV2 (Homo sapiens, UniProt O00321 1-342); conditions: protein: recombinant; tags: N-terminal GST; dsDNA, one strand shown
T10 sequence: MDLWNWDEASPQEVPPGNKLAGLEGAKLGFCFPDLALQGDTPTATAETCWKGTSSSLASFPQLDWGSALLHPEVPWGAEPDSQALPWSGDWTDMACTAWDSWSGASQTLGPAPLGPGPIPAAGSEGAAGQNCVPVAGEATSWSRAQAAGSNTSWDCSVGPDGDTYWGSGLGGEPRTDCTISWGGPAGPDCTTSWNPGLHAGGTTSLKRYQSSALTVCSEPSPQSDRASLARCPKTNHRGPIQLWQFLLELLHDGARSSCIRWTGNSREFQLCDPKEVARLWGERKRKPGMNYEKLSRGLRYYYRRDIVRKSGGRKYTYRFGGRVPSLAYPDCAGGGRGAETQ
How it was run: as §1

[17] = target: T11, ELF3 (Homo sapiens, UniProt P78545 1-371); conditions: protein: recombinant; tags: N-terminal GST; dsDNA, one strand shown
T11 sequence: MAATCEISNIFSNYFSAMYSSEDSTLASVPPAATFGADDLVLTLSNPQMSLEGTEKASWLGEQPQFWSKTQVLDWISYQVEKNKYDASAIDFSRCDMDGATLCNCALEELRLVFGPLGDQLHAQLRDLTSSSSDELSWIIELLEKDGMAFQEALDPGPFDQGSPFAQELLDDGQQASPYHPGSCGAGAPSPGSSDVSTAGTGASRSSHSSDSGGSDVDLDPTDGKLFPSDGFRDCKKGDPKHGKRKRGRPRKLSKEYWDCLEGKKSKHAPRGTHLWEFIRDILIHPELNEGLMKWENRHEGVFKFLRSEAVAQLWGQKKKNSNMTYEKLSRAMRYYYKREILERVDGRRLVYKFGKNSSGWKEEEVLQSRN
How it was run: as §1

[18] = target: ETV1 (Homo sapiens, UniProt P50549 1-477); conditions: protein: recombinant; tags: N-terminal GST; dsDNA, one strand shown
ETV1, sequence (P50549 whole entry): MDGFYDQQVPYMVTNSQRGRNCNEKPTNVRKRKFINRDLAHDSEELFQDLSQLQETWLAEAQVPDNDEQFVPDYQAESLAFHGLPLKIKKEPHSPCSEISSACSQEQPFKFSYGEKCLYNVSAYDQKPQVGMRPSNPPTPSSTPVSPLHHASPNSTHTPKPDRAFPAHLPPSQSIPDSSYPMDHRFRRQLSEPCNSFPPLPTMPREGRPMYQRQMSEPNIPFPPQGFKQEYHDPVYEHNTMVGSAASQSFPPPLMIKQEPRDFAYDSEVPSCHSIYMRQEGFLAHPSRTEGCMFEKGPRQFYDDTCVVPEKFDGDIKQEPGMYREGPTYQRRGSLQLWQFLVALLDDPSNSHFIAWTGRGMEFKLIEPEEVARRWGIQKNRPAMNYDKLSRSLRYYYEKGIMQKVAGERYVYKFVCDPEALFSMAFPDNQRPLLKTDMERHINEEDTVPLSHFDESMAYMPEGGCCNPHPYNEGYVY
How it was run: as §1

CTGACA
binding signal [1]: 1.19 fold enrichment (6-mer frequency, TF over GST control)
binding signal [2]: 1.18 fold enrichment (6-mer frequency, TF over GST control)
binding signal [3]: 1.2 fold enrichment (6-mer frequency, TF over GST control)
binding signal [4]: 1.22 fold enrichment (6-mer frequency, TF over GST control)
binding signal [5]: 1.27 fold enrichment (6-mer frequency, TF over GST control)
binding signal [6]: 1.32 fold enrichment (6-mer frequency, TF over GST control)
binding signal [7]: 1.26 fold enrichment (6-mer frequency, TF over GST control)
binding signal [8]: 1.17 fold enrichment (6-mer frequency, TF over GST control)
binding signal [9]: 1.24 fold enrichment (6-mer frequency, TF over GST control)
binding signal [10]: 1.19 fold enrichment (6-mer frequency, TF over GST control)
binding signal [11]: 1.22 fold enrichment (6-mer frequency, TF over GST control)
binding signal [12]: 1.01 fold enrichment (6-mer frequency, TF over GST control)
binding signal [13]: 1.03 fold enrichment (6-mer frequency, TF over GST control)
binding signal [14]: 1.27 fold enrichment (6-mer frequency, TF over GST control)
binding signal [15]: 1.29 fold enrichment (6-mer frequency, TF over GST control)
binding signal [16]: 1.2 fold enrichment (6-mer frequency, TF over GST control)
binding signal [17]: 1.25 fold enrichment (6-mer frequency, TF over GST control)
binding signal [18]: 1.19 fold enrichment (6-mer frequency, TF over GST control)
